The source of these data is PubChem BioAssay (NCATS).

The nature of assay [1]: qHTS for Inhibitors of the Functional Ribonucleoprotein Complex (vRNP) of Lassa (LASV) Arenavirus: LASV Primary Screen - GLuc reporter signal (AID 1347082; calls by dose curve; tested in HEK293 reporter line; further: on the % scale 0 is the no-effect control and ±100 the full control effect; nearly all actives have a fitted effect of over 60% in size).
Assay [2] in a line: qHTS for Inhibitors of the Functional Ribonucleoprotein Complex (vRNP) of Lymphocytic Choriomeningitis Arenaviruses (LCMV): Viability assay - alamar blue signal for LCMV Primary Screen (AID 1347085; calls by dose curve; tested in HEK293 reporter line; further: on the % scale 0 is the no-effect control and ±100 the full control effect; nearly all actives have a fitted effect of over 80% in size). A general note: Quantitative high-throughput screening tests each substance at several concentrations.
Assay [3] deals with Nucleoprotein (Lymphocytic choriomeningitis virus (strain Armstrong)) (UniProt P09992). Kind of assay: qHTS for Inhibitors of the Functional Ribonucleoprotein Complex (vRNP) of Lymphocytic Choriomeningitis Arenaviruses (LCMV): LCMV Primary Screen - GLuc reporter signal (AID 1347086). Further: on the % scale 0 is the no-effect control and ±100 the full control effect; nearly all actives have a fitted effect of over 70% in size.
Chain of Nucleoprotein (Lymphocytic choriomeningitis virus (strain Armstrong)) (P09992 whole entry, looked up): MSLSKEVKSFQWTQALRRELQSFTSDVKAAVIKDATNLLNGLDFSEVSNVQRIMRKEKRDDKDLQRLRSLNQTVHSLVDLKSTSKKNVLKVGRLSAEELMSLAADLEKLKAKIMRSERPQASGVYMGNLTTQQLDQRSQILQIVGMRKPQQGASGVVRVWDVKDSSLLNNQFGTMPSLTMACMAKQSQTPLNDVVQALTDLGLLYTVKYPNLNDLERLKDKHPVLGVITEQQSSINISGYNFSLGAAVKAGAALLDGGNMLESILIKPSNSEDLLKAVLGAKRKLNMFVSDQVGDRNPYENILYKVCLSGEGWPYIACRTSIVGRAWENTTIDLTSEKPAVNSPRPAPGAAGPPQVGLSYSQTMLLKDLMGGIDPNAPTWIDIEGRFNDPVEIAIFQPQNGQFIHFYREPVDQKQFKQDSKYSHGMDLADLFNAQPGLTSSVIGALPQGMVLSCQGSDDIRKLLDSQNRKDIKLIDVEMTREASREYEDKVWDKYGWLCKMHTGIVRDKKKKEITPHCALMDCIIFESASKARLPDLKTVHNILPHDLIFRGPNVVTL
Assay [4] is described as follows: Cytotoxicity counterscreen for inhibitors of SARS-CoV-2 cell entry (AID 1645845). Further: nearly all actives have a fitted effect of over 50% in size. Further: potency means the concentration at half of the fitted maximal effect. Put shortly: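 HEK293-ACE2 cells (Expi293F stably expressing human ACE2) seeded overnight, then compound for 1 h plus 48 h at 37C. Viability as ATP content by luminescence; normalized to wells with cells and media-only wells.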
Assay [5] can be described thus: Primary qHTS to identify inhibitors of SARS-CoV-2 cell entry (AID 1645846). Further: nearly all actives have a fitted effect of over 45% in size. Further: potency means the concentration at half of the fitted maximal effect. To be noted: activity change, negative = inhibition: at 57.1 µM (top of the series) unless noted. The gist of the method:
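Using luciferase-reporting pseudoviruses carrying Wuhan-Hu-1 spike, the screen tracks entry into stably ACE2-expressing cells over 48 hr. Activity is expressed relative to spike particles versus particles lacking any fusion protein.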

The nature of assay [6]: Confirmatory qHTS to identify inhibitors of SARS-CoV-2 cell entry (AID 1645844). Further: potency means the concentration at half of the fitted maximal effect; nearly all actives have a fitted effect of over 45% in size. Put shortly:
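HEK293-ACE2 cells were pretreated 1 h with compound, then infected with MLV-based pseudoparticles bearing C-terminally truncated Wuhan-Hu-1 spike for 48 h at 37C; luciferase luminescence normalized to spike PP and bald PP wells.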

Assay [7] addresses Alpha-galactosidase (Coffea arabica) (UniProt Q42656). Kind of assay: Counterscreen for Glucocerebrosidase Inhibitors: qHTS Assay for Coffee Bean alpha-Galactosidase at pH 4.5 (AID 957; active means well fitted curve in the direction sought with a large enough effect; an effect the other way counts as inactive or inconclusive;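 further: plate controls were enzyme alone for no effect and no enzyme for full effect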). Put shortly: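 Coffee bean alpha-galactosidase 2 nM, substrate 4-MU-alpha-Gal 80 uM, pH 4.5 citrate/Tween-20, 20 min RT. Cpd titration 0.7 nM–77 uM. Stop pH 10, fluorescence 365/440 nm; Hill-equation AC50.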
(In general: Counterscreens check selectivity or assay interference.)

Assay [8] shares this target. Kind of assay: Counterscreen for Glucocerebrosidase Inhibitors: qHTS Assay for Coffee Bean alpha-Galactosidase at pH 5.9 (AID 998; active means well fitted curve in the direction sought with a large enough effect; an effect the other way counts as inactive or inconclusive;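 further: plate controls were uninhibited enzyme for no effect and no-enzyme basal signal for full effect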). Put shortly:
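Green coffee bean enzyme (2 nM) with 4-methylumbelliferyl alpha-D-galactopyranoside (80 uM) in 50 mM citric acid, 0.005% Tween-20, pH 5.9, 20 min at room temperature; compounds 0.7 nM–77 uM. Stopped at pH 10, fluorescence Ex365/Em440; Hill-fit AC50.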

Assay [9] is described as follows: Validation screen for inhibitors of Lassa infection (AID 463096). Further: on the % scale 0 is the no-effect control and ±100 the full control effect.
The nature of assay [10]: Inducers of the Endoplasmic Reticulum Stress Response (ERSR) in human glioma: Validation (AID 504836; active means well fitted curve in the direction sought with a large enough effect; an effect the other way counts as inactive or inconclusive; further: 0% is about no effect). Put shortly: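 Stably transfected U87-MG glioma cells carrying a GRP78-based luciferase sensor; 16 h compound incubation. Luminescence end-point read 10 min after Bright-Glo addition at room temperature.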
Assay [11] deals with Peroxisome proliferator-activated receptor delta (Homo sapiens) (UniProt Q03181). Kind of assay: qHTS assay for small molecule agonists of peroxisome proliferator-activated receptor delta signaling (AID 588534).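 Further: 0% = DMSO basal wells and 100% = positive control agonist at 10 µM.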 The gist of the method: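 Fluorescence from CCF4 substrate cleavage by beta-lactamase reporter, read 2 hrs at RT, measured agonist activity. Compounds were tested with 18 hrs exposure at 37 C. Concentration-response data fitted to Hill equation.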
Chain of Peroxisome proliferator-activated receptor delta (Homo sapiens) (Q03181 whole entry, looked up): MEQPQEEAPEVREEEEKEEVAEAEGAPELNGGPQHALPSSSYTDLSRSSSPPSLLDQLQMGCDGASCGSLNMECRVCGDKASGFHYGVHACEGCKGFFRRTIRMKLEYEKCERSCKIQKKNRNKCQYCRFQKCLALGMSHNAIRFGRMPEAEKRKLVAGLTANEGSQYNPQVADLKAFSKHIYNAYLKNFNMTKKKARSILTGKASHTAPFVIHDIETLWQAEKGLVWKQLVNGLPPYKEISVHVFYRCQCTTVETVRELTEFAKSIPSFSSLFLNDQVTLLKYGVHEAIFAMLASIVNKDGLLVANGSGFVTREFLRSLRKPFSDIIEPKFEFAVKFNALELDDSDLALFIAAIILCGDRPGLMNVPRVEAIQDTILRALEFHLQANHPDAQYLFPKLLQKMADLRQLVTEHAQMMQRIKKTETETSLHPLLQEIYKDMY

The nature of assay [12]: Primary qHTS for inhibitors of SARS-S pseudo-typed particle cell entry (AID 1479145). Further: nearly all actives have a fitted effect of over 45% in size.
Assay [13] in a line: Primary qHTS for Huh7 cytotoxicity: counterscreen for inhibitors of MERS-S pseudotyped particle cell entry (AID 1479147). Further: on the % scale 0 is the no-effect control and ±100 the full control effect. The settings on record: outcome: dose series up to 57.1 µM unless noted.
The nature of assay [14]: Primary qHTS for Vero E6 cytotoxicity: counterscreen for inhibitors of SARS-S pseudo-typed particle cell entry (AID 1479150). Further: on the % scale 0 is the no-effect control and ±100 the full control effect. To be noted: outcome: dose series up to 57.1 µM unless noted.

SMILES strings stand for the structures. Results filed as inconclusive are left out. Active and inactive are the calls of the source. Unless noted, the call rests on the fitted dose curve.

Chain of Alpha-galactosidase (Coffea arabica) (Q42656 whole entry, looked up): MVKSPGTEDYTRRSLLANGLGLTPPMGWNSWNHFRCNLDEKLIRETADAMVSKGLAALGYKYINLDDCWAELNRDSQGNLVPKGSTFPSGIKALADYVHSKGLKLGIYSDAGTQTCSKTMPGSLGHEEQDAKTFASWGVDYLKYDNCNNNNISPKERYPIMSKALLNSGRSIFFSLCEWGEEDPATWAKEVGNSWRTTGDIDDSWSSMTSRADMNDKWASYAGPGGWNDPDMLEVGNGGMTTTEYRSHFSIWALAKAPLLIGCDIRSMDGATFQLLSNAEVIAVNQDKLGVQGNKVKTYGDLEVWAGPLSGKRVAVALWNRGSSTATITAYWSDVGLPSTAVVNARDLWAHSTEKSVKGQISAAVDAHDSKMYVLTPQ

On to `NC(=O)c1cccc2[nH]c(-c3ccc([C@H]4CCCN4)cc3F)nc12`, for which the Potency result in assay [1], in assay [2] and in [3] was “inactive” in each case. The Potency in assay [4] was 11.2 µM (active); in [5], 31.6 µM (active).

For the molecule `C[C@]12CC[C@@H]3c4ccc(O)cc4CC[C@H]3[C@H]1[C@@H](O)[C@@H](O)[C@H]2O`, the Potency result in assay [1], in assay [2], in assay [3], in [4] and in assay [5] was “inactive” each time.

On to `Cn1c(=O)c(Oc2ccc(F)cc2F)cc2cnc(NC3CCOCC3)nc21`, for which the Potency result in [1], in [2], in [3], in assay [4] and in assay [5] was “inactive” throughout.

Take `N[C@H](CSC(c1ccccc1)(c1ccccc1)c1ccccc1)C(=O)O`: the Potency entry in assay [1], in [2], in assay [3] and in assay [4] was “inactive” throughout. Besides, the activity change, negative = inhibition in assay [5] was -15.9%.

With `CN1CCN(c2cccc(Nc3nc4c(-c5ccc(S(C)(=O)=O)cc5)cccn4n3)c2)CC1`, the Potency entry in [1], in assay [2], in [3] and in assay [4] was “inactive” in each case.

For `COc1cc2c3cc1Oc1c(OC)c(OC)cc4c1[C@H](Cc1ccc(cc1)Oc1cc(ccc1O)C[C@H]3N(C)CC2)N(C)CC4`, the Potency result in [1], in assay [2] and in [3] was “inactive” throughout.

For `O=c1c(O)c(-c2ccccc2)oc2ccccc12`, the Potency result in [1], in assay [2] and in [3] was “inactive” in each case.

With `C[C@H](NC(=O)C(C#N)=Cc1cccc(Br)n1)c1ccccc1`, the Potency entry in assay [1], in assay [2] and in assay [3] was “inactive” throughout.

Turning to `CC1(C)CCC[C@@]2(C)C1CC[C@@](C)(O)[C@@H]2CC[C@@](C)(O)C1CO1` (stereo not given in full), the Potency entry in assay [1], in assay [2] and in assay [3] was “inactive” in each case.

Consider `C=CCc1ccc(O)c(-c2ccc(O)c(CC=C)c2)c1`, for which the Potency result in assay [1], in assay [2] and in assay [3] was “inactive” in each case.

Regarding `O=C(O)C1(Cc2cccc(Nc3nccs3)n2)CCC(Oc2cccc(Cl)c2F)CC1` (stereo not given), the Potency result in assay [1], in assay [2], in assay [3] and in [4] was “inactive” in each case. Besides, the Potency in assay [6] is 10.8 µM (active).

As for `C[C@]12CC[C@@H]3c4ccc(O)cc4CC[C@H]3[C@@H]1CC[C@@H]2O`, the molecule was classed as inactive in assay [7], in assay [8], in assay [10], in assay [13] and in assay [14]. Further, the Potency entry in assay [9], in assay [11], in assay [1], in [2], in [3] and in [12] was “inactive” in each case.
